Drawing on PubChem BioAssay (EPA / NIEHS), this text covers outcome and AC50 for 60 compounds.

As a reminder, the AC50 is the midpoint of the concentration-response curve, whichever way the signal moves.

The nature of assay [1]: ACEA_AR_antagonist_AUC_viability: ACEA Biosciences xCELLigence Real-Time Cell Analysis on Androgen Receptor Antagonism for Viability (AID 2283776).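 Further: 22Rv1 human prostate cancer cells growing on impedance electrode plates; area under impedance growth curve at 80 h after dosing as viability; hits lower the growth signal relative to DMSO meaning cytotoxicity.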 Put shortly:
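Impedance read-out (RT-CES): area under growth curve at 80 h post-dose, loss of signal scored vs DMSO baseline. 22Rv1 cells; 8-pt 1:4 series, top 100 uM final, ≤0.5% DMSO; biological duplicate.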

The nature of assay [2]: ACEA_ER_AUC_viability: ACEA Biosciences xCELLigence Real-Time Cell Analysis on Estrogen Receptor Agonism for Viability (AID 2283782).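 Further: hit means loss of impedance signal meaning reduced cell growth or viability.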 The method, boiled down: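 Read-out: real-time electrical impedance (RT-CES) area under curve, loss of signal taken as reduced viability, normalized to DMSO baseline. T-47D cells, charcoal-stripped serum medium, compounds up to 100 uM final, continuous exposure, 80 h.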

The target in another assay is AR (gene 367) (UniProt P10275). Put plainly: ACEA_AR_agonist_80hr: ACEA Biosciences xCELLigence Real-Time Cell Analysis on Androgen Receptor Agonism for Proliferation (AID 2283783).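 Further: hits increase impedance growth signal above DMSO baseline.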 Put shortly: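 Impedance (RT-CES) growth signal at 80 h post-dose; 22Rv1 cells, 8-pt 1:4 series, top 100 uM final, DMSO ≤0.5%; duplicate plates; gain-of-signal fit relative to DMSO baseline.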
Sequence of AR (gene 367) (P10275 whole entry, looked up): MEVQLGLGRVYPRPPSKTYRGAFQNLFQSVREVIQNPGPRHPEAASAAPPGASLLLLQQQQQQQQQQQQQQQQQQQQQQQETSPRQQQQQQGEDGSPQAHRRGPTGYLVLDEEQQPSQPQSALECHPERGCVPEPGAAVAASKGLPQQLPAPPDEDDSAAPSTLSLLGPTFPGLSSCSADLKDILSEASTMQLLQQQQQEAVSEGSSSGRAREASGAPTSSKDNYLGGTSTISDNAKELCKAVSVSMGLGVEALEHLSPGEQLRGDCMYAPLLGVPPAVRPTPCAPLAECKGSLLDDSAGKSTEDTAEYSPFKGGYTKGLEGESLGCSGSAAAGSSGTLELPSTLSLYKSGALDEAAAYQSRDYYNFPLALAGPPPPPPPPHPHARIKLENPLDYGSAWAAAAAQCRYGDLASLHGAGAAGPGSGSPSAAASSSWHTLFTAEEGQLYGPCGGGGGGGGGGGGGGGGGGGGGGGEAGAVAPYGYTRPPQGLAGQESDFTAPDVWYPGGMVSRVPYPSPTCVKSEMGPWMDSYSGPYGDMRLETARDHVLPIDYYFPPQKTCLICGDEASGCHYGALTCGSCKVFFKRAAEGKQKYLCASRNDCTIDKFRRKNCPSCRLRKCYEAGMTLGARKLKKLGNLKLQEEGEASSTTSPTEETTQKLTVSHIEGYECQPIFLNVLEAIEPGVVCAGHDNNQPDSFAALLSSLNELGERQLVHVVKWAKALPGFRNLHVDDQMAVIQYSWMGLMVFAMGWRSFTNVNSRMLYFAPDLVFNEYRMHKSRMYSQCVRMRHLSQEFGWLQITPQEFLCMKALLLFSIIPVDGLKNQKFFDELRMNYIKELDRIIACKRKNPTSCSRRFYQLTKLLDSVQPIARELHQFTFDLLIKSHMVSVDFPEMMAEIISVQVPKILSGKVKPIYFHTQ

A short description of assay [3]: STM_H9_NormalizedViability: Cytotoxicity Assessment at 120 hours in the Stemina devTOX quickPredict H9 human embryonic stem cell (hESC)-based Assay (AID 2283784). The method, boiled down:
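Here, H9 cells received test compound with daily medium renewal. Each plate included methotrexate references (1uM, 5 nM), 0.1% DMSO and media blanks; CellTiter-Fluor RFU was normalized to DMSO.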

Assay [4] in a line: ACEA_AR_agonist_AUC_viability: ACEA Biosciences xCELLigence Real-Time Cell Analysis on Androgen Receptor Agonism for Viability (AID 2283775). The method, boiled down: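 Viability endpoint from xCELLigence impedance in 22Rv1 prostate cells at 80 h. Eight-point series, 100 uM maximum final.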

Where “and” joins values, the source holds several entries; their conditions need not be identical. Equal values may be shown once. Inconclusive results are not listed. Calls of active or inactive are those of the source. How the source made its calls: active means hit-call score of the fitted dose curve at least 0.9, where 1 is the maximum; inconclusive means response in the unintended direction; inactive means score below 0.9.

Regarding `O=C(O)c1cccc(C(=O)O)n1`, the call in assay [1] and in assay [2] was inactive. Consider `O=C(c1ccccc1)c1ccccc1`, for which the result (in assay [1]; with AR (gene 367); in assay [3]) was inactive.

For the compound `Cc1cncc(C)c1`, the AC50 in assay [2] is 12.1 µM (active). Still for that read-out and setting: then `O=C1c2ccc(O)c(O)c2C(=O)c2c(O)ccc(O)c21`, with 6.67 µM (active). As to `N=C(N)c1ccc(OCCCCCOc2ccc(C(=N)N)cc2)cc1`, the AC50 in assay [1] was 17.3 µM (active); in assay [2], 63.5 µM (active).

Turning to `O=C(O)C(F)(F)OC(F)(F)C(F)(F)OC(F)(F)C(F)(F)OC(F)(F)C(F)(F)C(F)(F)C(F)(F)F`, in assay [2], the AC50 is 119 µM (active). With `CCCCCCCCC(C)=O`, the AC50 in assay [2] was 9.92 µM (active).

As to `CN(C)CCOC(c1ccccc1)c1ccccc1`, the call (in assay [4]; in assay [1]; with AR (gene 367)) was inactive. For the same compound, the AC50 in assay [2] was 50 µM (active); in assay [3], 8.23 µM (active). On to `NCc1cccc(CN)c1`, for which the result in assay [4] and in assay [2] was inactive. With `c1ccc2c(c1)CCC2`, the outcome in assay [2] was inactive. Still for that read-out and setting: then `C=CCOCC(CO)(CO)CO`, with “inactive”; and `CCC(=O)O`, with “inactive”. As for `CNNCc1ccc(C(=O)NC(C)C)cc1`, the compound was called inactive in assay [2].

For `CCO[Si](C)(C)OCC`, the outcome in assay [2] was inactive. Still for that read-out and setting: then `CC(C)(O)C(=O)c1ccccc1`, with “inactive”. The same measure, in the same setting: then `CCCCCC(C)OC(=O)COc1ccc(Cl)c2cccnc12` (centres undefined), with “inactive”; and `O=C(O)CCC(F)(F)C(F)(F)C(F)(F)C(F)(F)C(F)(F)C(F)(F)F`, with “inactive”. With `C=COC(=O)C(C)(C)CCCCCC`, the half-maximal activity concentration (AC50) in assay [2] was 19.6 µM (active). For the compound `Clc1ccc2c(Cl)ccnc2c1`, the call in assay [2] was inactive.

In the case of `Cc1ccc(C(=O)c2ccccc2)cc1`, the AC50 in assay [2] was 72.3 µM (active). Regarding `CCCCCCCCCCCCCCC`, the compound was classed as inactive in assay [2]. Same read-out and setting: then `CCCCN(C)C`, with “inactive”. Regarding `CCCCCCCCCCCC[N+](C)(C)Cc1ccccc1`, in assay [2], the AC50 is 3.05 µM (active) and 5.69 µM (active).

Regarding `CCCCCCCCC1CCC(=O)O1` (centres undefined), the half-maximal activity concentration (AC50) in assay [2] was 67.5 µM (active). Still for that read-out and setting: for `CC(C)CCOCCC(C)C` the value was 37.5 µM (active). For `C=CC(=O)OCCN(CC)CC`, the call in assay [2] was inactive. As to `CCCCCCCCCC=CCC1CC(=O)OC1=O` (centres undefined), the call in assay [1] and in assay [2] was inactive. With `O=C(CC(=O)C(F)(F)C(F)(F)C(F)(F)F)c1cccs1`, in assay [2], the AC50 is 113 µM (active). For the compound `CCCCC(CC)C(=O)OCCOCCOCCOCCOC(=O)C(CC)CCCC` (centres undefined), the outcome in assay [2] was inactive. As for `CC(C)(C)C1CCCCC1O` (centres undefined), the AC50 in assay [2] was 77.7 µM (active). Turning to `COC(O)c1ccccc1` (centres undefined), in assay [2], the result was inactive. Turning to `CCCCCCC(C)(C)C(=O)O`, the compound was called inactive (in assay [2]; in the assay with AR (gene 367)). On to `CCOC(OCC)C(=O)c1ccccc1`, for which the compound was classed as inactive in assay [2]. As to `O=S(=O)(O)C(F)(F)C(F)(F)C(F)(F)C(F)(F)C(F)(F)C(F)(F)C(F)(F)C(F)(F)C(F)(F)C(F)(F)F`, the result in assay [2] was inactive. For `COc1ccc(C#N)cc1`, the AC50 in assay [2] was 50 µM (active). Take `CC1=CC(=O)c2ccccc2C1=O`: the outcome in assay [3] was inactive.

As to `COCN(COC)c1nc(N(COC)COC)nc(N(COC)COC)n1`, the outcome in assay [2] was inactive. Still for that read-out and setting: then `CCOC=C(C(=O)OCC)C(=O)OCC`, with “inactive”. `Cn1sccc1=O`: the AC50 in assay [2] was 40.2 µM (active). In addition, in assay [3], the outcome was inactive. For the compound `CC1=NN(c2ccccc2)C(=O)C1`, the result in assay [2] was inactive.

For `CC1CNCC(C)O1` (centres undefined), the compound was called inactive in assay [2].

On to `CCC(C)c1nccnc1OC` (centres undefined), for which the compound was called inactive in assay [2]. On to `O=C(O)C(=O)O`, for which the compound was classed as inactive in assay [2]. For `CN(C)c1ccc(C(=C2C=CC(=[N+](C)C)C=C2)c2ccccc2)cc1`, the concentration at half-maximal activity (AC50) in assay [2] was 3.16 µM (active) and 3.1 µM (active). On the same count and under the same terms, for `O=C1C=CC(=O)N1c1cccc(N2C(=O)C=CC2=O)c1` the value was 23.6 µM (active).

On to `C=CC(=O)OCCC(F)(F)C(F)(F)C(F)(F)C(F)(F)C(F)(F)C(F)(F)C(F)(F)C(F)(F)F`, for which the compound was called inactive in assay [2]. The same measure, in the same setting: then `COc1cccc(O)c1`, with “inactive”; and `CN(CCO)S(=O)(=O)C(F)(F)C(F)(F)C(F)(F)C(F)(F)C(F)(F)C(F)(F)C(F)(F)C(F)(F)F`, with “inactive”.

As to `Oc1cccc2c(O)cccc12`, in assay [2], the AC50 was 20.2 µM (active). As to `O=S(=O)(O)c1ccccc1`, the call in assay [2] was inactive. In the case of `Nc1ccn([C@@H]2O[C@H](CO)[C@@H](O)C2O)c(=O)n1` (some centres undefined), the AC50 in assay [2] is 9.92 µM (active). On the same count and under the same terms, for `OCCN1CN(CCO)CN(CCO)C1` the value was 81.8 µM (active). For the compound `Oc1c(Cl)cc(Cl)cc1Sc1cc(Cl)cc(Cl)c1O`, the result in assay [3] was inactive. With `C=Cc1ccc(O)c(OC)c1`, the result in assay [2] was inactive. In addition, the AC50 in assay [3] was 77.6 µM (active). Take `C=CC(C)(CCC=C(C)C)OC(C)=O` (centres undefined): the compound was called inactive in assay [2]. For the compound `Oc1cc2ccccc2cc1O`, the AC50 in assay [2] is 40.8 µM (active). For `O=C(O)CCC(F)(F)C(F)(F)C(F)(F)C(F)(F)C(F)(F)F`, the outcome in assay [2] was inactive. Regarding `OCC(F)(F)C(F)(F)C(F)(F)C(F)(F)C(F)(F)C(F)(F)C(F)(F)C(F)(F)C(F)(F)C(F)(F)C(F)(F)F`, the AC50 in assay [2] is 16.6 µM (active).

For `C/C=C/C(=O)C1=C(C)CCCC1(C)C`, the call in assay [2] was inactive. In the case of `CC(C)(C)c1ccc(O)c(O)c1`, the results for the AC50 in assay [2] and in assay [3] were 23.4 µM (active) and 86.5 µM (active), respectively.
